# Source: paper PMC11006913
# Changes are numbered by the printed parent chain.
# Experiments:
# Test in all cases: PBM; 200 nM protein, PBS
# Conditions in all cases: dsDNA, one strand shown
# CRX [1] = biological target: CRX (Homo sapiens, UniProt O43186 26-111)
# CRX [2] = biological target: CRX (Homo sapiens, UniProt O43186 26-111, E42D)
# SIX6 = biological target: T1, SIX6 (Homo sapiens, UniProt O95475 114-200, T165P)
# T1 sequence: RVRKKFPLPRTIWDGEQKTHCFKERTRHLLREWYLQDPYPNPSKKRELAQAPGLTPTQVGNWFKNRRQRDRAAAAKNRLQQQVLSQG
# CRX [3] = biological target: CRX (Homo sapiens, UniProt O43186 26-111, R41L)
# Sequence of CRX (Homo sapiens, UniProt O43186 26-111, R41L) (O43186 26-111 R41L): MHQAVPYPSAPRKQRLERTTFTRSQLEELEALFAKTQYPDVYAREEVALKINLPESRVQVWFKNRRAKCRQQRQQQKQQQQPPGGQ
# MSX2 [4] = biological target: MSX2 (Homo sapiens, UniProt P35548 130-214, R199I)
# Sequence of MSX2 (Homo sapiens, UniProt P35548 130-214, R199I) (P35548 130-214 R199I): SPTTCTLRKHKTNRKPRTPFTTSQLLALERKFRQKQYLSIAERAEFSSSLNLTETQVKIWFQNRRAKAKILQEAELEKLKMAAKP
# ALX1 [5] = biological target: ALX1 (Homo sapiens, UniProt Q15699 118-204, L144V)
# Sequence of ALX1 (Homo sapiens, UniProt Q15699 118-204, L144V) (Q15699 118-204 L144V): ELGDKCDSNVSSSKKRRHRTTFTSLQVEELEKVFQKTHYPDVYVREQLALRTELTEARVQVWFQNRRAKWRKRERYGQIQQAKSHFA
# ALX1 [6] = biological target: ALX1 (Homo sapiens, UniProt Q15699 118-204, L144R)
# Sequence of ALX1 (Homo sapiens, UniProt Q15699 118-204, L144R) (Q15699 118-204 L144R): as the sequence (Q15699 118-204 L144V) above, with V27R counted along it
# MSX2 [7] = biological target: MSX2 (Homo sapiens, UniProt P35548 130-214)
# Sequence of MSX2 (Homo sapiens, UniProt P35548 130-214) (P35548 130-214): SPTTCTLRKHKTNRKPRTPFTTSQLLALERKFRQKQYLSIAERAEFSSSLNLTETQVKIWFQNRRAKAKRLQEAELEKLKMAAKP
# VAX1 [8] = biological target: VAX1 (Homo sapiens, UniProt Q5SQQ9 86-172)
# Sequence of VAX1 (Homo sapiens, UniProt Q5SQQ9 86-172) (Q5SQQ9 86-172): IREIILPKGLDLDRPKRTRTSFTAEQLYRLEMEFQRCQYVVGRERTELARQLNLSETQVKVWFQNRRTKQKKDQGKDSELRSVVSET
# MSX2 [9] = biological target: MSX2 (Homo sapiens, UniProt P35548 130-214, F161Y)
# Sequence of MSX2 (Homo sapiens, UniProt P35548 130-214, F161Y) (P35548 130-214 F161Y): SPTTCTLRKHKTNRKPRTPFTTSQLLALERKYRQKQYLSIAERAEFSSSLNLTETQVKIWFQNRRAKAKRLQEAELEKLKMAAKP
# VAX1 [10] = biological target: VAX1 (Homo sapiens, UniProt Q5SQQ9 86-172, T142I)
# Sequence of VAX1 (Homo sapiens, UniProt Q5SQQ9 86-172, T142I) (Q5SQQ9 86-172 T142I): as the sequence (Q5SQQ9 86-172) above, with T57I counted along it
# ALX1 [11] = biological target: ALX1 (Homo sapiens, UniProt Q15699 118-204)
# Sequence of ALX1 (Homo sapiens, UniProt Q15699 118-204) (Q15699 118-204): as the sequence (Q15699 118-204 L144V) above, with V27L counted along it
# VAX1 [12] = biological target: VAX1 (Homo sapiens, UniProt Q5SQQ9 86-172, K157R)
# Sequence of VAX1 (Homo sapiens, UniProt Q5SQQ9 86-172, K157R) (Q5SQQ9 86-172 K157R): as the sequence (Q5SQQ9 86-172) above, with K72R counted along it
# ALX4 [13] = biological target: ALX4 (Homo sapiens, UniProt Q9H161 200-286)
# Sequence of ALX4 (Homo sapiens, UniProt Q9H161 200-286) (Q9H161 200-286): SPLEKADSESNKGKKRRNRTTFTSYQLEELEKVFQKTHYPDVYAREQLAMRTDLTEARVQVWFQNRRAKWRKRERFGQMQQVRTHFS
# PRRX1 [14] = biological target: PRRX1 (Homo sapiens, UniProt P54821 80-166, F113S)
# Sequence of PRRX1 (Homo sapiens, UniProt P54821 80-166, F113S) (P54821 80-166 F113S): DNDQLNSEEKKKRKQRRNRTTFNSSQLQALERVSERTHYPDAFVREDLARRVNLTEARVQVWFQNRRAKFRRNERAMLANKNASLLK
# ALX4 [15] = biological target: ALX4 (Homo sapiens, UniProt Q9H161 200-286, Q225E)
# Sequence of ALX4 (Homo sapiens, UniProt Q9H161 200-286, Q225E) (Q9H161 200-286 Q225E): as the sequence (Q9H161 200-286) above, with Q26E counted along it
# PRRX1 [16] = biological target: PRRX1 (Homo sapiens, UniProt P54821 80-166)
# Sequence of PRRX1 (Homo sapiens, UniProt P54821 80-166) (P54821 80-166): as the sequence (P54821 80-166 F113S) above, with S34F counted along it
# HOXA7 [17] = biological target: HOXA7 (Homo sapiens, UniProt P31268 116-202)
# Sequence of HOXA7 (Homo sapiens, UniProt P31268 116-202) (P31268 116-202): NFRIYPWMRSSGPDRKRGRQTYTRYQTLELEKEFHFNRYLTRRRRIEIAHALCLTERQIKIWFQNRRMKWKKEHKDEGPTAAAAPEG
# HOXA7 [18] = biological target: HOXA7 (Homo sapiens, UniProt P31268 116-202, W177C)
# Sequence of HOXA7 (Homo sapiens, UniProt P31268 116-202, W177C) (P31268 116-202 W177C): as the sequence (P31268 116-202) above, with W62C counted along it
# NKX2-6 [19] = biological target: T2, NKX2-6 (Homo sapiens, UniProt A6NCS4 118-204, R150C)
# T2 sequence: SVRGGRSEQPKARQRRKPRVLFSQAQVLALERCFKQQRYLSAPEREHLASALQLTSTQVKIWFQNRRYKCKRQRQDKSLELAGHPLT
# NKX3-2 [20] = biological target: NKX3-2 (Homo sapiens, UniProt P78367 192-278, P234S)
# Sequence of NKX3-2 (Homo sapiens, UniProt P78367 192-278, P234S) (P78367 192-278 P234S): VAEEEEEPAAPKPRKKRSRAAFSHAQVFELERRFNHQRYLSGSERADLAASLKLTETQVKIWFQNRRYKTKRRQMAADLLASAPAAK
# NKX3-2 [21] = biological target: NKX3-2 (Homo sapiens, UniProt P78367 192-278)
# Sequence of NKX3-2 (Homo sapiens, UniProt P78367 192-278) (P78367 192-278): as the sequence (P78367 192-278 P234S) above, with S43P counted along it
# PITX2 = PITX2 (Homo sapiens, UniProt Q99697 72-157)
# NKX2-6 [22] = biological target: T3, NKX2-6 (Homo sapiens, UniProt A6NCS4 118-204)
# T3 sequence: T2 sequence with C33R
# NKX2-6 [23] = biological target: T4, NKX2-6 (Homo sapiens, UniProt A6NCS4 118-204, F151L)
# T4 sequence: T2 sequence with C33R, F34L
# Sequence of CRX (Homo sapiens, UniProt O43186 26-111, E42D) (O43186 26-111 E42D): as the sequence (O43186 26-111 R41L) above, with L16R, E17D counted along it
# Sequence of CRX (Homo sapiens, UniProt O43186 26-111) (O43186 26-111): as the sequence (O43186 26-111 R41L) above, with L16R counted along it
sequence,measurement,setting,value
AGCTCAGG,binding signal,CRX [1],"9.99 upbm affinity estimate (log intensity, higher = more binding, comparable within an allelic series)"
same,binding signal,CRX [2],"9.91 upbm affinity estimate (log intensity, higher = more binding, comparable within an allelic series)"
GCGGATCA,binding signal,CRX [1],"11.3 upbm affinity estimate (log intensity, higher = more binding, comparable within an allelic series)"
same,binding signal,SIX6,"9.3 upbm affinity estimate (log intensity, higher = more binding, comparable within an allelic series)"
same,binding signal,CRX [2],"11.2 upbm affinity estimate (log intensity, higher = more binding, comparable within an allelic series)"
same,binding signal,CRX [3],"10.8 upbm affinity estimate (log intensity, higher = more binding, comparable within an allelic series)"
CGCTCGCC,binding signal,CRX [1],"7.99 upbm affinity estimate (log intensity, higher = more binding, comparable within an allelic series)"
same,binding signal,CRX [2],"8.05 upbm affinity estimate (log intensity, higher = more binding, comparable within an allelic series)"
same,binding signal,MSX2 [4],"9.42 upbm affinity estimate (log intensity, higher = more binding, comparable within an allelic series)"
same,binding signal,ALX1 [5],"6.31 upbm affinity estimate (log intensity, higher = more binding, comparable within an allelic series)"
same,binding signal,ALX1 [6],"6.41 upbm affinity estimate (log intensity, higher = more binding, comparable within an allelic series)"
same,binding signal,MSX2 [7],"9.46 upbm affinity estimate (log intensity, higher = more binding, comparable within an allelic series)"
same,binding signal,VAX1 [8],"6.87 upbm affinity estimate (log intensity, higher = more binding, comparable within an allelic series)"
same,binding signal,MSX2 [9],"9.5 upbm affinity estimate (log intensity, higher = more binding, comparable within an allelic series)"
same,binding signal,VAX1 [10],"7.1 upbm affinity estimate (log intensity, higher = more binding, comparable within an allelic series)"
same,binding signal,CRX [3],"8.16 upbm affinity estimate (log intensity, higher = more binding, comparable within an allelic series)"
same,binding signal,ALX1 [11],"6.39 upbm affinity estimate (log intensity, higher = more binding, comparable within an allelic series)"
same,binding signal,VAX1 [12],"7.05 upbm affinity estimate (log intensity, higher = more binding, comparable within an allelic series)"
CCTCCCAC,binding signal,CRX [1],"8.12 upbm affinity estimate (log intensity, higher = more binding, comparable within an allelic series)"
same,binding signal,ALX4 [13],"7.99 upbm affinity estimate (log intensity, higher = more binding, comparable within an allelic series)"
same,binding signal,PRRX1 [14],"9.27 upbm affinity estimate (log intensity, higher = more binding, comparable within an allelic series)"
same,binding signal,ALX4 [15],"8.07 upbm affinity estimate (log intensity, higher = more binding, comparable within an allelic series)"
same,binding signal,CRX [2],"8.07 upbm affinity estimate (log intensity, higher = more binding, comparable within an allelic series)"
same,binding signal,CRX [3],"8.16 upbm affinity estimate (log intensity, higher = more binding, comparable within an allelic series)"
same,binding signal,PRRX1 [16],"9.17 upbm affinity estimate (log intensity, higher = more binding, comparable within an allelic series)"
TGCGATAA,binding signal,CRX [1],"10.9 upbm affinity estimate (log intensity, higher = more binding, comparable within an allelic series)"
same,binding signal,HOXA7 [17],"9.91 upbm affinity estimate (log intensity, higher = more binding, comparable within an allelic series)"
same,binding signal,CRX [2],"10.5 upbm affinity estimate (log intensity, higher = more binding, comparable within an allelic series)"
same,binding signal,HOXA7 [18],"8.8 upbm affinity estimate (log intensity, higher = more binding, comparable within an allelic series)"
same,binding signal,CRX [3],"10.4 upbm affinity estimate (log intensity, higher = more binding, comparable within an allelic series)"
CGGCACGA,binding signal,CRX [1],"8.45 upbm affinity estimate (log intensity, higher = more binding, comparable within an allelic series)"
same,binding signal,NKX2-6 [19],"9.55 upbm affinity estimate (log intensity, higher = more binding, comparable within an allelic series)"
same,binding signal,CRX [2],"8.43 upbm affinity estimate (log intensity, higher = more binding, comparable within an allelic series)"
same,binding signal,VAX1 [8],"6.96 upbm affinity estimate (log intensity, higher = more binding, comparable within an allelic series)"
same,binding signal,VAX1 [10],"7.11 upbm affinity estimate (log intensity, higher = more binding, comparable within an allelic series)"
same,binding signal,CRX [3],"8.41 upbm affinity estimate (log intensity, higher = more binding, comparable within an allelic series)"
same,binding signal,VAX1 [12],"7.16 upbm affinity estimate (log intensity, higher = more binding, comparable within an allelic series)"
GACGCGCC,binding signal,CRX [1],"8.22 upbm affinity estimate (log intensity, higher = more binding, comparable within an allelic series)"
same,binding signal,NKX2-6 [19],"9.4 upbm affinity estimate (log intensity, higher = more binding, comparable within an allelic series)"
same,binding signal,CRX [2],"8.15 upbm affinity estimate (log intensity, higher = more binding, comparable within an allelic series)"
same,binding signal,NKX3-2 [20],"10.5 upbm affinity estimate (log intensity, higher = more binding, comparable within an allelic series)"
same,binding signal,CRX [3],"8.22 upbm affinity estimate (log intensity, higher = more binding, comparable within an allelic series)"
same,binding signal,NKX3-2 [21],"10.5 upbm affinity estimate (log intensity, higher = more binding, comparable within an allelic series)"
CTAACTCC,binding signal,CRX [1],"9.81 upbm affinity estimate (log intensity, higher = more binding, comparable within an allelic series)"
same,binding signal,CRX [2],"9.62 upbm affinity estimate (log intensity, higher = more binding, comparable within an allelic series)"
CGGCTTAA,binding signal,CRX [1],"12.9 upbm affinity estimate (log intensity, higher = more binding, comparable within an allelic series)"
same,binding signal,CRX [2],"12.8 upbm affinity estimate (log intensity, higher = more binding, comparable within an allelic series)"
same,binding signal,PITX2,"12.5 upbm affinity estimate (log intensity, higher = more binding, comparable within an allelic series)"
CGTCTGTC,binding signal,CRX [1],"8.37 upbm affinity estimate (log intensity, higher = more binding, comparable within an allelic series)"
same,binding signal,CRX [2],"8.33 upbm affinity estimate (log intensity, higher = more binding, comparable within an allelic series)"
same,binding signal,NKX2-6 [22],"9.53 upbm affinity estimate (log intensity, higher = more binding, comparable within an allelic series)"
same,binding signal,NKX2-6 [23],"9.5 upbm affinity estimate (log intensity, higher = more binding, comparable within an allelic series)"
same,binding signal,CRX [3],"8.42 upbm affinity estimate (log intensity, higher = more binding, comparable within an allelic series)"
AGTTTATC,binding signal,CRX [1],"10.5 upbm affinity estimate (log intensity, higher = more binding, comparable within an allelic series)"
same,binding signal,CRX [2],"10.3 upbm affinity estimate (log intensity, higher = more binding, comparable within an allelic series)"
same,binding signal,ALX1 [5],"7.91 upbm affinity estimate (log intensity, higher = more binding, comparable within an allelic series)"
same,binding signal,ALX1 [6],"8.01 upbm affinity estimate (log intensity, higher = more binding, comparable within an allelic series)"
same,binding signal,CRX [3],"10.2 upbm affinity estimate (log intensity, higher = more binding, comparable within an allelic series)"
same,binding signal,ALX1 [11],"8.04 upbm affinity estimate (log intensity, higher = more binding, comparable within an allelic series)"
GTTGGCCA,binding signal,CRX [1],"8.35 upbm affinity estimate (log intensity, higher = more binding, comparable within an allelic series)"
same,binding signal,CRX [2],"8.33 upbm affinity estimate (log intensity, higher = more binding, comparable within an allelic series)"
same,binding signal,PITX2,"8.06 upbm affinity estimate (log intensity, higher = more binding, comparable within an allelic series)"
same,binding signal,CRX [3],"8.24 upbm affinity estimate (log intensity, higher = more binding, comparable within an allelic series)"
AGTTAATC,binding signal,CRX [1],"12.7 upbm affinity estimate (log intensity, higher = more binding, comparable within an allelic series)"
same,binding signal,CRX [2],"12.7 upbm affinity estimate (log intensity, higher = more binding, comparable within an allelic series)"
same,binding signal,PITX2,"12.3 upbm affinity estimate (log intensity, higher = more binding, comparable within an allelic series)"
same,binding signal,CRX [3],"12.4 upbm affinity estimate (log intensity, higher = more binding, comparable within an allelic series)"
